Assay results as given in PubChem BioAssay (NCATS).
Results filed as inconclusive are left out. Where a call stands in place of a potency, no number is given. Activity calls are given as the source filed them. Unless noted, calls follow the shape of the dose curve; as a rule, active = well fitted curve in the direction sought with a large enough effect; inconclusive = small, poorly fitted or top-dose-only effect, or another doubt; inactive = no such curve, though single readings can be large; an effect the other way counts as inactive or inconclusive.

system: not listed separately; experiment: Validation screen for inhibitors of Lassa infection (AID 463096; calls by dose curve); conditions: Lassa virus infection, cell-based; series mostly up to 46.1 µM

Row | SMILES | Potency
1 | CN(C)CC[C@@H](c1ccc(Cl)cc1)c1ccccn1 | inactive
2 | CCCCCCCCC(=O)NCc1ccc(O)c(OC)c1 | inactive
3 | NCCc1cnc[nH]1 | inactive
4 | Cc1ccc(C(=O)Nc2ccc(S(=O)(=O)O)c3cc(S(=O)(=O)O)cc(S(=O)(=O)O)c23)cc1NC(=O)c1cccc(NC(=O)Nc2cccc(C(=O)Nc3cc(C(=O)Nc4ccc(S(=O)(=O)O)c5cc(S(=O)(=O)O)cc(S(=O)(=O)O)c45)ccc3C)c2)c1 | inactive
5 | COC(=O)C1=C(C)NC(C)=C(C(=O)OC)C1c1ccccc1[N+](=O)[O-] | inactive
6 | COC(=O)C1=CCCN(C)C1 | inactive
7 | C[C@]12CCC(=O)C=C1CC[C@@H]1[C@@H]2CC[C@@]2(C)[C@H]1CC[C@]2(O)C(=O)CO | inactive
8 | Cc1ccc(/C(=C\CN2CCCC2)c2ccccn2)cc1 | inactive
9 | C[N+](C)(C)CCCCCCCCCC[N+](C)(C)C | inactive

system: not listed separately; experiment: Validation screen for small molecules that induce DNA re-replication in MCF 10A normal breast cells (AID 463097); conditions: MCF 10A cells, DNA re-replication phenotype imaging; series mostly up to 46.1 µM; also: nearly all actives have a fitted effect of over 60% in size; also: potency is read from the fitted curve at half-maximal effect
Procedure, shortened: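 Readout: Hoechst nuclear fluorescence intensity, 405 ex / 500-530 em, by scanning plate imager; re-replication scored as increase in nuclei with elevated DNA content. Cells exposed to compound 48 hr, 37 C, 5% CO2 beforehand.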

Row | SMILES | Potency
10 | CC(N)C(=O)OC(C)(C)Cc1ccc(Cl)cc1 (stereo not drawn) | inactive
11 | NC(=O)CN1CCCC1=O | inactive
12 | c1ccc2nc(N3CCNCC3)ccc2c1 | inactive
13 | COc1ccc(C(=O)N2CCCC2=O)cc1 | inactive
14 | O=C(O)c1nn(Cc2ccc(Cl)cc2Cl)c2ccccc12 | inactive
15 | CCCCCCCCC(=O)NCc1ccc(O)c(OC)c1 | inactive
16 | COC(=O)C1=C(C)NC(C)=C(C(=O)OC)C1c1ccccc1[N+](=O)[O-] | 12.6 µM (active)
17 | COC(=O)C1=CCCN(C)C1 | inactive

target: Ubiquitin carboxyl-terminal hydrolase 2 (Homo sapiens) (UniProt O75604); experiment: qHTS Validation Assay for Inhibitors of Ubiquitin-specific Protease USP2a Using CHOP2 as the Reporter (AID 463106); conditions: USP2a cleavage of CHOP2 reporter, enzymatic; series mostly up to 38.3 µM
Procedure, shortened: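 USP2 core (10 nM final) was preincubated with compound 30 min at RT in pH 8.0 Tris/CaCl2/beta-ME/CHAPS buffer. Ub-CHOP2 and reporter substrate (25 nM final each) were then added, with fluorescence (Ex 485/Em 531) read after 60 min. Data were normalized to NEM full inhibition and fitted to concentration-response curves.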

Ubiquitin carboxyl-terminal hydrolase 2 (Homo sapiens), sequence (O75604 whole entry, looked up): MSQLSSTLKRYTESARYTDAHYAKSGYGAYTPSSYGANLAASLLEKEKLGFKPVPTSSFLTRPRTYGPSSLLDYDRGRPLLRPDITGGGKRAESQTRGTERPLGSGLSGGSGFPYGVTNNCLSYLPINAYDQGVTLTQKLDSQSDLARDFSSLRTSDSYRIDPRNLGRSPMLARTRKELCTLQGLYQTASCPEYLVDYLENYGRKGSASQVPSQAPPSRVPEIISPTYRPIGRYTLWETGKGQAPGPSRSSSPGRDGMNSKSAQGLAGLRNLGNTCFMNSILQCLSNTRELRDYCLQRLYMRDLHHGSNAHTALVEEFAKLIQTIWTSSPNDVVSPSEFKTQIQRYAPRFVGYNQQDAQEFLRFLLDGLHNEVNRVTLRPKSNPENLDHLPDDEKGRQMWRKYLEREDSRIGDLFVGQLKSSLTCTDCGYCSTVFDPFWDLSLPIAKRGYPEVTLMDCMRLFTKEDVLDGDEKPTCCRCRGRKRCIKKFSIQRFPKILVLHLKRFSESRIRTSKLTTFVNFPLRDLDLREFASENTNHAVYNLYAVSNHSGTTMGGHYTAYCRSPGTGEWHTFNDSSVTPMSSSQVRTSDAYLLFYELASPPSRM

Row | SMILES | outcome
18 | NC(=O)CN1CCCC1=O | inactive
19 | COc1ccc(C(=O)N2CCCC2=O)cc1 | inactive
20 | O=C(O)c1nn(Cc2ccc(Cl)cc2Cl)c2ccccc12 | inactive
21 | COC(=O)C1=CCCN(C)C1 | inactive

target: DNA polymerase III PolC-type (Bacillus subtilis (strain 168)) (UniProt P13267); experiment: qHTS Validation Assay for the Inhibitors of DNA Replication in Gram-Positive Bacteria (AID 485295); conditions: Gram-positive bacterial DNA replication assay; series mostly up to 57.1 µM;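 also: PicoGreen fluorescence of double-stranded DNA made on primed circular M13 template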
Procedure, shortened: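 Reconstituted B. subtilis holoenzyme (Pol III, beta clamp, SSB, primase) was preincubated with compound at room temperature, then given single-stranded circular M13Gori plus dNTPs and NTPs. EDTA-containing PicoGreen stopped the reaction, and dsDNA product was read by fluorescence.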

DNA polymerase III PolC-type (Bacillus subtilis (strain 168)), sequence (P13267 whole entry, looked up): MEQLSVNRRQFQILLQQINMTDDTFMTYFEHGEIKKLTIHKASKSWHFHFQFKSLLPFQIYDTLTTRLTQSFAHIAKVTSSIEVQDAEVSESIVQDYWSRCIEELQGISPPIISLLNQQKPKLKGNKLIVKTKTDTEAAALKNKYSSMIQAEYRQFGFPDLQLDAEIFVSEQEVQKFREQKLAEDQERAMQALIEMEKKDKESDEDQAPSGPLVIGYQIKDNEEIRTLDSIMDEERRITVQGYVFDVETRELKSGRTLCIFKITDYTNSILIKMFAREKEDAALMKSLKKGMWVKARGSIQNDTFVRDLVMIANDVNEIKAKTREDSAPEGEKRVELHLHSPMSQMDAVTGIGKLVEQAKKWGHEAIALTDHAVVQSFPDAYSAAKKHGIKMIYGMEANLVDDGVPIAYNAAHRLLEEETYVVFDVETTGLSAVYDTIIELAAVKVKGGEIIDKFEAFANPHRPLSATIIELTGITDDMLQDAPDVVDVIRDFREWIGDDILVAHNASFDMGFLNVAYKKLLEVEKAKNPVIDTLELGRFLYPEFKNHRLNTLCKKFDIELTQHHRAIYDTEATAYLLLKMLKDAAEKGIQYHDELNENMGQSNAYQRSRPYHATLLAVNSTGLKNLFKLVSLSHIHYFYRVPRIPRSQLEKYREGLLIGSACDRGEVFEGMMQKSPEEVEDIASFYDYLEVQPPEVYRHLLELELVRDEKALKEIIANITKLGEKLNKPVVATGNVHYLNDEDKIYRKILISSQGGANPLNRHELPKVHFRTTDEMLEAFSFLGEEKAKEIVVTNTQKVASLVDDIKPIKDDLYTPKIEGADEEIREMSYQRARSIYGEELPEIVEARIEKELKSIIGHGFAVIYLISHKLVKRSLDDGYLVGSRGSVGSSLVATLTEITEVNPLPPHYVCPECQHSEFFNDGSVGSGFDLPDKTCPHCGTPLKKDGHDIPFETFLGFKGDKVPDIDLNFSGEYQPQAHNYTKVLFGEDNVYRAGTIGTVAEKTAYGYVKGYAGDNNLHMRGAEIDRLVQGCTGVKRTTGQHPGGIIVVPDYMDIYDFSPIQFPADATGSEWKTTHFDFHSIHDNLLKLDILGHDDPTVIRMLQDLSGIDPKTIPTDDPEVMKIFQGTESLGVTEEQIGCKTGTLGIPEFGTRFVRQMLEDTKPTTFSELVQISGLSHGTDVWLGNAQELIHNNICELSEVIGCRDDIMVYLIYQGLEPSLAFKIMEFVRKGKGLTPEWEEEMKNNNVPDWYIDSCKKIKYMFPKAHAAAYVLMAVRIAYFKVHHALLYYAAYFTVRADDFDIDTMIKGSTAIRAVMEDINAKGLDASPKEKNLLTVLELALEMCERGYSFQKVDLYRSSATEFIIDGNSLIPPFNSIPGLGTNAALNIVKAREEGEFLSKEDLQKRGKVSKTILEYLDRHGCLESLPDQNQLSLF

Row | SMILES | outcome
22 | NC(=O)CN1CCCC1=O | inactive
23 | COc1ccc(C(=O)N2CCCC2=O)cc1 | inactive
24 | O=C(O)c1nn(Cc2ccc(Cl)cc2Cl)c2ccccc12 | inactive
25 | COC(=O)C1=CCCN(C)C1 | inactive
26 | C[N+](C)(C)CCCCCCCCCC[N+](C)(C)C | inactive

target: Tumor susceptibility gene 101 protein (Homo sapiens) (UniProt Q99816); experiment: qHTS Validation Assay for Iinhibitors of HIV-1 Budding by Blocking the Interaction of PTAP/TSG101 (AID 485342; calls by dose curve); conditions: TSG101-PTAP binding, fluorescence polarization, 4-point titration; series mostly up to 115 µM
Procedure, shortened: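 Tsg101 binding domain (10 uM final) in pH 7.5 HEPES/NaCl/Tween 20/EDTA/TCEP buffer was mixed with pin-transferred compounds, then FITC-labeled PTAP peptide (50 nM final) was added; after 20 min at r.t., fluorescence polarization was read.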

Tumor susceptibility gene 101 protein (Homo sapiens), sequence (Q99816 whole entry, looked up, the tested form may be a part): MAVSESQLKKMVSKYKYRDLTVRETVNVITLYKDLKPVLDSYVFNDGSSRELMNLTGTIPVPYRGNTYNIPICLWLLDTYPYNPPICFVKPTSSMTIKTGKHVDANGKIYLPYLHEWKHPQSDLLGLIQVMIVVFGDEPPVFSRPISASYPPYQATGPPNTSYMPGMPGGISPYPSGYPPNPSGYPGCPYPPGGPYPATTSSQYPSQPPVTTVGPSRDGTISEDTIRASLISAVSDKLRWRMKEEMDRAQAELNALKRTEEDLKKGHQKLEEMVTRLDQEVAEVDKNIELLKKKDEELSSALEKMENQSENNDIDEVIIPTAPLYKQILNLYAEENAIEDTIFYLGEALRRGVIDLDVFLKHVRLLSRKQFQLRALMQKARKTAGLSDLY

Row | SMILES | outcome
27 | NC(=O)CN1CCCC1=O | inactive
28 | COc1ccc(C(=O)N2CCCC2=O)cc1 | inactive
29 | CCOC(=O)Nc1ccc(NCc2ccc(F)cc2)nc1N | inactive
30 | O=C(O)c1nn(Cc2ccc(Cl)cc2Cl)c2ccccc12 | inactive
31 | COC(=O)C1=CCCN(C)C1 | inactive

system: not listed separately; experiment: qHTS Validation Assay to Find Inhibitors of Chronic Active B-Cell Receptor Signaling (AID 485345; active = well fitted curve in the direction sought with a large enough effect in the main read-out, with a control signal flat, not every such curve was filed as active); conditions: ABC-DLBCL cells, chronic BCR signaling reporter, CBG luciferase; series mostly up to 46.1 µM
Procedure, shortened: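 TMD8 ABC-DLBCL cells stably carrying doxycycline-inducible IkappaBalpha–green luciferase fusion plus unfused red luciferase; compounds 46 uM to 3 nM, 4 h at 37C with doxycycline. Corrected green/red luminescence ratio normalized to 10 uM MG-132 and basal cell wells; curves fitted.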

Row | SMILES | outcome
32 | NC(=O)CN1CCCC1=O | inactive
33 | COc1ccc(C(=O)N2CCCC2=O)cc1 | inactive
34 | COC(=O)C1=CCCN(C)C1 | inactive

target: Beta-2 adrenergic receptor (Homo sapiens) (UniProt P07550); experiment: qHTS validation assay of beta-arrestin-biased ligands of beta2-adrenergic receptor (AID 485366); conditions: cell-based beta-arrestin recruitment to ADRB2, qHTS; series mostly up to 46.1 µM
Procedure, shortened: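 Arrestin-recruitment (Tango) reporter: ligand-bound beta2-AR recruits beta-arrestin, releasing tTA, which upregulates luciferase. Titrations of up to 46 microM incubated 18 hr at 37 degrees C before luminescent readout.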

Beta-2 adrenergic receptor (Homo sapiens), sequence (P07550 whole entry, looked up): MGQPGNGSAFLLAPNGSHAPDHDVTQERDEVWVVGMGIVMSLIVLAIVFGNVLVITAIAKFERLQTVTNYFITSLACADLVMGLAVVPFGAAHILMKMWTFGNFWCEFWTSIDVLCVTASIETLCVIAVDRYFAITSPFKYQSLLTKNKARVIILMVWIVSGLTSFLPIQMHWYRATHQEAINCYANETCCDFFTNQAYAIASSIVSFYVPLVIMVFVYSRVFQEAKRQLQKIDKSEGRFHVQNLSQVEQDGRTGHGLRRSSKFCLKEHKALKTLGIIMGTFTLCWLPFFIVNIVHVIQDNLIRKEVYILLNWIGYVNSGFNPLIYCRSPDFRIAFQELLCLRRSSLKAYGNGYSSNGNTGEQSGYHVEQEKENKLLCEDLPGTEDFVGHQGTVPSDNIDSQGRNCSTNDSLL

Row | SMILES | outcome
35 | NC(=O)CN1CCCC1=O | inactive
36 | COc1ccc(C(=O)N2CCCC2=O)cc1 | inactive
37 | O=C(O)c1nn(Cc2ccc(Cl)cc2Cl)c2ccccc12 | inactive
38 | COC(=O)C1=CCCN(C)C1 | inactive

target: ATP-dependent 6-phosphofructokinase (Trypanosoma brucei brucei) (UniProt O15648); experiment: qHTS Validation Assay to Find Inhibitors of T. brucei phosphofructokinase (AID 485368); conditions: T. brucei PFK enzyme assay, qHTS 7-point titration; series mostly up to 57.5 µM
Procedure, shortened: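 Steps: substrate mix (0.5 mM F6P, 0.1 mM ATP, MgCl2, TEA pH 8.0); compound; 1.25 nM T. brucei PFK; 45 min RT; ATP depletion 10 min; ADP-to-ATP detection 10 min; luminescence read; curve fitting and classification.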

ATP-dependent 6-phosphofructokinase (Trypanosoma brucei brucei), sequence (O15648 whole entry, looked up): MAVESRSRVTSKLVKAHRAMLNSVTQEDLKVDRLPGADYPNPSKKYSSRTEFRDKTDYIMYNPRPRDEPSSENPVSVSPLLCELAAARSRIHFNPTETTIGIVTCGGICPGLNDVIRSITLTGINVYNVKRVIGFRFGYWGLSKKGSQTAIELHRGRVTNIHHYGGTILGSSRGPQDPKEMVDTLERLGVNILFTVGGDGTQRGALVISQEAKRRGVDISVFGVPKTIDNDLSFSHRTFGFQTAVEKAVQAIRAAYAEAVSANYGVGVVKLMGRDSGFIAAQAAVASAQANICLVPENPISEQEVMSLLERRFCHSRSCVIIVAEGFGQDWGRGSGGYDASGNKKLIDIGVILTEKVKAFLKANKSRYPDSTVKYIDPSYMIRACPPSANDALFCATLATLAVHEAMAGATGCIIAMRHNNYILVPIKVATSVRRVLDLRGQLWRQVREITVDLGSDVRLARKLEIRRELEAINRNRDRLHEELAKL

Row | SMILES | outcome
39 | COc1ccc(C(=O)N2CCCC2=O)cc1 | inactive
40 | CNC(=O)Oc1ccc2c(c1)[C@]1(C)CCN(C)[C@@H]1N2C | inactive
41 | O=C(O)c1nn(Cc2ccc(Cl)cc2Cl)c2ccccc12 | inactive
42 | COC(=O)C1=CCCN(C)C1 | inactive

system: not listed separately; experiment: Quantitative high throughput screen for delayed death inhibitors of the malarial parasite plastid, 96 hour incubation (AID 488745); conditions: Plasmodium falciparum growth; series mostly up to 28.7 µM; also: nearly all actives have a fitted effect of over 70% in size; also: potency is read from the fitted curve at half-maximal effect
Procedure, shortened: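 P. falciparum carrying an integrated firefly luciferase reporter, grown in erythrocytes (2% hematocrit, 0.1% parasitemia final) in RPMI 1640/0.5% Albumax, was exposed to compound for 96 h (two generations) at 37 C, 5% CO2. Luminescence decrease indicated growth inhibition.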

Row | SMILES | Potency
43 | CC(N)C(=O)OC(C)(C)Cc1ccc(Cl)cc1 (stereo not drawn) | inactive
44 | NC(=O)CN1CCCC1=O | inactive
45 | c1ccc2nc(N3CCNCC3)ccc2c1 | inactive
46 | COc1ccc(C(=O)N2CCCC2=O)cc1 | inactive
47 | O=C(O)c1nn(Cc2ccc(Cl)cc2Cl)c2ccccc12 | inactive
48 | CCCCCCCCC(=O)NCc1ccc(O)c(OC)c1 | inactive
49 | O=C1NCN(c2ccccc2)C12CCN(CCCC(c1ccc(F)cc1)c1ccc(F)cc1)CC2 | 3.7 µM (active)
50 | COC(=O)C1=CCCN(C)C1 | inactive

system: not listed separately; experiment: Quantitative high throughput screen for delayed death inhibitors of the malarial parasite plastid, 48 hour incubation (AID 488752); conditions: Plasmodium falciparum growth; series mostly up to 28.7 µM; also: nearly all actives have a fitted effect of over 65% in size; also: potency is read from the fitted curve at half-maximal effect
Procedure, shortened: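 Erythrocytes infected with P. falciparum carrying an integrated firefly luciferase reporter (2% hematocrit, 0.1% parasitemia final) were exposed to compounds in RPMI 1640/0.5% Albumax for 48 h at 37 C, 5% CO2. Growth inhibition was scored as reduced luminescence.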

Row | SMILES | Potency
51 | CC(N)C(=O)OC(C)(C)Cc1ccc(Cl)cc1 (stereo not drawn) | inactive
52 | NC(=O)CN1CCCC1=O | inactive
53 | c1ccc2nc(N3CCNCC3)ccc2c1 | inactive
54 | COc1ccc(C(=O)N2CCCC2=O)cc1 | inactive
55 | O=C(O)c1nn(Cc2ccc(Cl)cc2Cl)c2ccccc12 | inactive
56 | CCCCCCCCC(=O)NCc1ccc(O)c(OC)c1 | inactive
57 | O=C1NCN(c2ccccc2)C12CCN(CCCC(c1ccc(F)cc1)c1ccc(F)cc1)CC2 | 9.28 µM (active)
58 | COC(=O)C1=CCCN(C)C1 | inactive
